Assay results taken from PubChem BioAssay (EPA / NIEHS).
Calls of active or inactive are those of the source. How the source made its calls: active means hit-call score of the fitted dose curve at least 0.9, where 1 is the maximum; inactive means score below 0.9.

What was measured:
[1] = ATG_CRE_CIS: Attagene CIS-FACTORIAL HepG2 Assay for human cAMP Responsive Element (CRE) binding protein 3 (AID 2282926); settings: HepG2 CRE cis-reporter, Attagene multiplexed mRNA; actives raise or lower the signal
In short: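 Readout: fluorescently labelled reporter transcripts resolved by capillary electrophoresis after RT-PCR, taken 24 h post-dosing in transfected HepG2. Endogenous transcription factor activity drives each cis-element reporter; gain or loss of signal fitted relative to DMSO control.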

[2] = biological target: CCAAT/enhancer-binding protein beta (Homo sapiens) (UniProt P17676); assay: ATG_C_EBP_CIS: Attagene CIS-FACTORIAL HepG2 Assay for human CCAAT/Enhancer Binding Protein (C/EBP) beta (AID 2282927); settings: HepG2 Attagene cis-factorial transcription factor reporter; actives raise or lower the signal
In short: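 HepG2, transient MRTU transfection, 24 h treatment. RT-PCR plus CE fluorescence; DMSO negative control, bidirectional fit.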

[3] = ATG_CMV_CIS: Attagene CIS-FACTORIAL HepG2 Assay for human CMV (Internal Marker) (AID 2282928); settings: HepG2 CMV promoter reporter, transcription factor profiling; actives raise or lower the signal;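 further: endpoint acts as a background internal control marker rather than a target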
In short: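 Reporter transcripts from transfected HepG2 cells are isolated after 24 h of chemical dosing, reverse-transcribed and amplified. Fragments labeled with 6-FAM are cut with HpaI and quantified by capillary electrophoresis; DMSO defines baseline.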

[4] = ATG_DR4_LXR_CIS: Attagene CIS-FACTORIAL HepG2 Assay for human Liver X Receptor (LXR), DR4 submotif (AID 2282929); settings: HepG2 Attagene DR4 cis-reporter, mRNA transcription; actives raise or lower the signal
In short: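 Transiently transfected HepG2 liver cells; cis-regulated reporters; 24 h dosing. RT-PCR plus CE read-out of reporter mRNA. DMSO baseline, bidirectional curve fitting.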

[5] = biological target: Aryl hydrocarbon receptor (Homo sapiens) (UniProt P35869); assay: ATG_Ahr_CIS: Attagene CIS-FACTORIAL HepG2 Assay for human Aryl Hydrocarbon Receptor (Ahr) (AID 2282930); settings: HepG2 AhR cis-factorial reporter transcription; actives raise or lower the signal
In short: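 Endogenous factor activity is tracked through cis-promoter reporter units transfected into HepG2 cells. Transcript levels at 24 h are read by fluorescent RT-PCR and capillary electrophoresis, with activity in either direction scored relative to DMSO.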

[6] = ATG_AP_1_CIS: Attagene CIS-FACTORIAL HepG2 Assay for human Activator Protein 1 (AP-1) (AID 2282931); settings: HepG2 Attagene cis-factorial AP-1 reporter mRNA; actives raise or lower the signal
In short: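 We transfected HepG2 cells transiently with a set of cis-regulated reporter transcription units, dosed them for 24 h, and quantified reporter mRNA via RT-PCR and capillary electrophoresis, scoring gain or loss of signal relative to DMSO.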

[7] = ATG_AP_2_CIS: Attagene CIS-FACTORIAL HepG2 Assay for human Activator Protein 2 (AP-2) (AID 2282932); settings: HepG2 AP-2 cis-reporter, Attagene transcription factor profiling; actives raise or lower the signal
In short: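 Liver-derived HepG2 line, cis-reporter system measuring endogenous factors; 24 h dosing; reporter mRNA detected by fluorescent RT-PCR and capillary electrophoresis.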

[8] = ATG_BRE_CIS: Attagene CIS-FACTORIAL HepG2 Assay for human Bone Morphogenetic Protein (BMP) Response Element (BRE) (AID 2282933); settings: HepG2 BMP response element reporter, Attagene transcription factor profiling; actives raise or lower the signal
In short: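 Read-out: reporter mRNA induction quantified by RT-PCR and capillary electrophoresis after 24 h chemical exposure of transfected HepG2 cells. Endogenous factor activity on the BMP response element; gain or loss fitted against DMSO baseline.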

[9] = biological target: Transcription factor E2F1 (Homo sapiens) (UniProt Q01094); assay: ATG_E2F_CIS: Attagene CIS-FACTORIAL HepG2 Assay for human E2F Transcription Factor 1 (AID 2282935); settings: HepG2 Attagene cis-reporter, E2F reporter RNA transcripts; actives raise or lower the signal
In short: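 Liver-derived HepG2 cells expressing transfected promoter-driven reporter units received test chemical for 24 hours. Signal gains or losses were fitted bidirectionally against DMSO.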

[10] = ATG_M_61_CIS: Attagene CIS-FACTORIAL HepG2 Assay for M61 Transcription Factor (Internal Marker) (AID 2282937); settings: HepG2 Attagene CIS-FACTORIAL M61 internal marker reporter; actives raise or lower the signal
In short: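 Multiplexed reporter mRNA assay, HepG2 human hepatoma cells, 24 h treatment. Signal: FAM-labelled, HpaI-digested RT-PCR fragments by CE. Fit: bidirectional, baseline DMSO.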

[11] = ATG_EGR_CIS: Attagene CIS-FACTORIAL HepG2 Assay for human Early Growth Response 1 (EGR1) (AID 2282938); settings: HepG2 Attagene CIS-FACTORIAL EGR reporter mRNA; actives raise or lower the signal
In short: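 Multiplexed cis-reporter system in human hepatoma HepG2 cells, transiently transfected. Cells are dosed for 24 h; reporter transcripts are amplified, fluorescently tagged and sized by capillary electrophoresis, with DMSO as negative control.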

[12] = ATG_M_19_CIS: Attagene CIS-FACTORIAL HepG2 Assay for M19 Transcription Factor (Internal Marker) (AID 2282939); settings: HepG2 Attagene CIS-FACTORIAL M19 internal marker reporter; actives raise or lower the signal
In short: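 Readout: fluorescent reporter-transcript fragments by capillary electrophoresis after RT-PCR. Human HepG2 liver cells carried transfected MRTU constructs reporting endogenous transcription-factor activity; exposure 24 h. Gain or loss of signal fitted relative to DMSO.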

[13] = ATG_ERE_CIS: Attagene CIS-FACTORIAL HepG2 Assay for Estrogen Response Element (ERE) (AID 2282940); settings: HepG2 ERE cis-reporter, Attagene RNA transcript; actives raise or lower the signal
In short: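 Readout: reporter mRNA induction by RT-PCR, FAM-labelled primer extension, HpaI digestion and capillary electrophoresis, 24 h after dosing transfected HepG2 cells. Endogenous transcription factors act on cis-element-regulated reporters. Gain or loss fitted against DMSO.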

[14] = ATG_Ets_CIS: Attagene CIS-FACTORIAL HepG2 Assay for human Erythroblast Transformation Specific (ETS) (AID 2282941); settings: HepG2 ETS cis-reporter transcription, actives raise or lower the signal
In short: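 Bidirectional fit versus DMSO of reporter mRNA signal, detected by RT-PCR and capillary electrophoresis in HepG2 cells transiently transfected with cis-element reporters and dosed 24 h.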

[15] = biological target: Hepatocyte nuclear factor 3-beta (Homo sapiens) (UniProt Q9Y261); assay: ATG_FoxA2_CIS: Attagene CIS-FACTORIAL HepG2 Assay for human Forkhead box A2 (FOXA2) (AID 2282942); settings: HepG2 cis-reporter transcription factor activity, 24 h; actives raise or lower the signal
In short: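 Multiplexed cis-element reporter assay in transiently transfected HepG2. Twenty-four hours post-dosing, RNA was reverse-transcribed, amplified, FAM-labelled, HpaI-digested and separated by CE. Activity gain or loss relative to DMSO.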

[16] = ATG_FoxO_CIS: Attagene CIS-FACTORIAL HepG2 Assay for human Forkhead box O (FoxO) (AID 2282943); settings: HepG2 Attagene cis-reporter, FoxO element, mRNA; actives raise or lower the signal
In short: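 Transfected HepG2 reporter cells exposed to test chemical for 24 h; reporter RNA measured by reverse transcription, PCR and fluorescent capillary electrophoresis; curves fitted for increases and decreases against DMSO.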

[17] = ATG_GATA_CIS: Attagene CIS-FACTORIAL HepG2 Assay for human GATA Binding Protein (AID 2282944); settings: HepG2 GATA cis-element reporter, Attagene multiplex mRNA; actives raise or lower the signal
In short: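 Read-out: fluorescent reporter mRNA fragments resolved by capillary electrophoresis after RT-PCR. Human liver HepG2 cells carried transiently transfected cis-regulated reporter constructs; chemicals incubated 24 h; gain or loss of signal fitted relative to DMSO.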

[18] = ATG_GLI_CIS: Attagene CIS-FACTORIAL HepG2 Assay for human Zinc Finger Protein GLI1 (AID 2282945); settings: HepG2, Attagene cis-factorial reporter mRNA, GLI element; actives raise or lower the signal
In short: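 Transiently transfected HepG2 cells report endogenous transcription factor activity via cis-element-driven reporter units. After 24 h compound exposure, reporter mRNA was measured by RT-PCR with capillary electrophoresis; bidirectional fitting against DMSO baseline.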

[19] = ATG_E_Box_CIS: Attagene CIS-FACTORIAL HepG2 Assay for human Enhancer Box (E-box) (AID 2282936); settings: HepG2 E-box cis-reporter transcription, actives raise or lower the signal
In short: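 In this cell-based setup, HepG2 cells bearing transfected promoter-driven reporter units were exposed to chemicals for 24 h; reporter transcripts were amplified, 6-FAM-labelled, cut with HpaI and sized by capillary electrophoresis.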

Measured: AC50

Chain of Hepatocyte nuclear factor 3-beta (Homo sapiens) (Q9Y261 whole entry, looked up): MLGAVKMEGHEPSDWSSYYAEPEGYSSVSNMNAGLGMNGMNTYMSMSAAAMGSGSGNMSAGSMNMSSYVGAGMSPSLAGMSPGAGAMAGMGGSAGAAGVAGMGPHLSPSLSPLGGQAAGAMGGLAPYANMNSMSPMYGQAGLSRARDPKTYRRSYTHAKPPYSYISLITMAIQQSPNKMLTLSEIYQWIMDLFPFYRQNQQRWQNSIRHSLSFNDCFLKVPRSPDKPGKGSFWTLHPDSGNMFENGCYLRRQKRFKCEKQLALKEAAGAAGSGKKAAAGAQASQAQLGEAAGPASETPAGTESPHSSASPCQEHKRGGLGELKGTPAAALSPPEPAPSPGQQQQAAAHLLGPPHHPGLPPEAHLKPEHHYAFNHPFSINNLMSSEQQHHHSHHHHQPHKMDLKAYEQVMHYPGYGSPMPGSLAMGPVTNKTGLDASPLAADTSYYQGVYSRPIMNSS
Chain of Aryl hydrocarbon receptor (Homo sapiens) (P35869 whole entry, looked up): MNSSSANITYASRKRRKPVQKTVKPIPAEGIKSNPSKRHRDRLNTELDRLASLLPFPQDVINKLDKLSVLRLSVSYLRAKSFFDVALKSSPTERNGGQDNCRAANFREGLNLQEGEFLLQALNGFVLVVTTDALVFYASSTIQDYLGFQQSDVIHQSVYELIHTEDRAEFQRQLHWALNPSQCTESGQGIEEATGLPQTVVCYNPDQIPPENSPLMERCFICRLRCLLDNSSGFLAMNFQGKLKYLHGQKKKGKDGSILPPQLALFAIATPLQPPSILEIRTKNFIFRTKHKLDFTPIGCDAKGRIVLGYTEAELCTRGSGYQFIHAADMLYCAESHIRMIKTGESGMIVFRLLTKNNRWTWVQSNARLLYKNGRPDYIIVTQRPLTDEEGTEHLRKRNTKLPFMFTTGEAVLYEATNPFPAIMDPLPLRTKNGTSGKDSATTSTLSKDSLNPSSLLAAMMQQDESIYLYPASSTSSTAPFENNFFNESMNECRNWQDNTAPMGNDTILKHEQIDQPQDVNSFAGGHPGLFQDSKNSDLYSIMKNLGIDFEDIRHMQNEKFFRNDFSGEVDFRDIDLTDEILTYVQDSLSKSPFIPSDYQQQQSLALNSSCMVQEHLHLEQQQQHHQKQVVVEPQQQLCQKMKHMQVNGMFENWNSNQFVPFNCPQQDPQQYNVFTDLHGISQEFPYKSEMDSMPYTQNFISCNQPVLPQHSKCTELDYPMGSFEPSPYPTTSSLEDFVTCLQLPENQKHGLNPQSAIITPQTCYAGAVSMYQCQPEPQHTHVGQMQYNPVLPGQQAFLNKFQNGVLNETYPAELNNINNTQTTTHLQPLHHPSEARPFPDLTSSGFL
Chain of CCAAT/enhancer-binding protein beta (Homo sapiens) (P17676 whole entry, looked up): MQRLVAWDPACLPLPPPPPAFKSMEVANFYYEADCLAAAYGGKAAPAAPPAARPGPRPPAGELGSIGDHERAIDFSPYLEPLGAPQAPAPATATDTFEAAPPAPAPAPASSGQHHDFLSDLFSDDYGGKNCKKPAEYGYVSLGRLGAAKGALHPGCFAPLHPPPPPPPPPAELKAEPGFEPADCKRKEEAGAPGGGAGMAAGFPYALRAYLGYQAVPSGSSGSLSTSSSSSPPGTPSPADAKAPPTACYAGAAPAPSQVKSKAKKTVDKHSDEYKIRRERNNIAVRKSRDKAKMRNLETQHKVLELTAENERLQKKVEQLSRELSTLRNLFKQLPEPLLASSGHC
Chain of Transcription factor E2F1 (Homo sapiens) (Q01094 whole entry, looked up): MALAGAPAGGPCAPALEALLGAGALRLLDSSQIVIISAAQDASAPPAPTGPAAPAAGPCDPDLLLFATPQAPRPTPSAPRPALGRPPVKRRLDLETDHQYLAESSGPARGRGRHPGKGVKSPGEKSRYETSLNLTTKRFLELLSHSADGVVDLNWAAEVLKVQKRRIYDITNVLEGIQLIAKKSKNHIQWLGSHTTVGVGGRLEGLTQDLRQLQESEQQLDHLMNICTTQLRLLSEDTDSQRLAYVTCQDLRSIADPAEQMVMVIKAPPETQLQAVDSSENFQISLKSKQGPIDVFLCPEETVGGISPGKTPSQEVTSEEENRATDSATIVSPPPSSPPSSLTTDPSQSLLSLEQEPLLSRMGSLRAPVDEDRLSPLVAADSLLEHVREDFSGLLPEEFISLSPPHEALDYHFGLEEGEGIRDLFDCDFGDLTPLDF

Cc1cc(C2(c3cc(C)c(O)cc3C)OS(=O)(=O)c3ccccc32)c(C)cc1O
active: [5] 44.5 µM | [13] 2.74 µM
not listed: [19]
inactive: all other assays above

CC(C)(CO)[N+](=O)[O-]
not listed: [13] | [19]
inactive: all other assays above

COc1cccc(OC)c1
not listed: [13] | [14]
inactive: all other assays above

CCCCC(CC)COCCC#N (stereo unspecified)
not listed: [13] | [14]
inactive: all other assays above

OCC(CO)(CO)COCC(CO)(CO)CO
not listed: [19]
inactive: all other assays above

OC1OC[C@@H](O)[C@H](O)[C@H]1O (stereo partly specified)
not listed: [13] | [19]
inactive: all other assays above

CN(C)CCOCCN(C)C
not listed: [13] | [16] | [19]
inactive: all other assays above

O=C(O)c1cccc([N+](=O)[O-])c1
not listed: [13] | [16] | [17]
inactive: all other assays above
